Screening results (PubChem BioAssay)
An excerpt weighted towards active compounds, which were near 11% of everything screened.
ALDH1A1 inh – inhibitors of human aldehyde dehydrogenase 1A1; P00352; AID 1030; 220,000 tested, 7.3% active; Potency, µM (titrated, usually from 75.3 µM), without a hit: at the top dose activity, negative = inhibition, hits mostly inhibitors; Purified ALDH1A1, NADH fluorescence, propionaldehyde substrate;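 also: potency is read from the fitted curve at half-maximal effect; plate controls were no enzyme wells and a reference inhibitor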
HTT cytoprotect – protects HTT-Q103 PC12 cells, measured by ATP; PC12 HTT-Q103 induced, cytoprotection, ATP luminescence, 40 h; Potency, µM (titrated, usually from 56.4 µM), for inactives: cytoprotection (ATP increase), hits mostly activators; 230,000 tested, 0.14% active; AID 1471; active = well fitted curve in the direction sought with a large enough effect; inconclusive = small, poorly fitted or top-dose-only effect, or another doubt; inactive = no such curve, though single readings can be large; an effect the other way counts as inactive or inconclusive; also: potency is read from the fitted curve at half-maximal effect; % of control where 0% means no effect; nearly all actives have a fitted effect of over 45% in size
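Readout: ATPlite luminescence (ATP level). Model: stable PC12, inducible Htt exon1 Q103-GFP. Inducer: tebufenozide, 100 nM final. Compounds: dose series. No G418 in medium.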
HTT aggregate – reduces HttQ103-GFP aggregates in PC12 cells. PC12 HttQ103-GFP aggregates, Acumen cytometry, 40 h. 220,000 tested, 1.1% active. AID 1688. Potency, µM (doses to about 46.1 µM), without a hit: at the top dose activity change, negative = inhibition, usual class: inhibitors; active = well fitted curve in the direction sought with a large enough effect; inconclusive = small, poorly fitted or top-dose-only effect, or another doubt; inactive = no such curve, though single readings can be large; an effect the other way counts as inactive or inconclusive; also: potency is read from the fitted curve at half-maximal effect; % is scaled to controls: 0 for no effect and ±100 for the full control effect; nearly all actives have a fitted effect of over 60% in size
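PC12/HTTQ103-GFP, ecdysone-inducible; teb 100 nM; cpd qHTS titration; GFP aggregates read on laser cytometer, Ex 488/Em 500-530 nm.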
HPGD block – blocks human HPGD enzyme activity; purified HPGD, NADH fluorescence kinetic, PGE2 substrate; Potency, µM, without a hit: top-dose activity change, negative = inhibition, hits mostly inhibitors; P15428; AID 894; 150,000 tested, 4.3% active; also: potency is read from the fitted curve at half-maximal effect; % is scaled to controls: 0 for no effect and ±100 for the full control effect
Target sequence (P15428 whole entry, looked up): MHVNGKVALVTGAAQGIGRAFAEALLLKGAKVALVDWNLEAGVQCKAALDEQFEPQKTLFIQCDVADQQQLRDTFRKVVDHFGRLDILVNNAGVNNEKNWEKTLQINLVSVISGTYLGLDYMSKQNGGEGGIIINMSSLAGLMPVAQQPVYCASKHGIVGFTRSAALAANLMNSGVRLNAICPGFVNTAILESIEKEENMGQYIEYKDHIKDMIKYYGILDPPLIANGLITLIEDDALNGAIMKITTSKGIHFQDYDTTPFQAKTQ
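NADH formation kinetics: reaction with 30 uM PGE2 and 1 mM NAD+ (final), 20 nM enzyme, Tris-HCl pH 8 with Tween 20, after 15 min compound preincubation at room temperature. Fluorescence change, last versus first of five reads.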
RGS12 GoLoco inh – RGS12 GoLoco-Gai1 interaction inhibition | Gai1:RGS12 GoLoco peptide FP, rhodamine, 10 min | Potency, µM (top dose mostly 61.6 µM), for the others: top-dose activity, negative = inhibition, most hits filed as inhibitors | 230,000 tested, 0.44% active | AID 880; active = well fitted inhibition curve with a large enough effect, not every such curve was filed as active; inactive = no such curve, though single readings can be large or run the other way; also: potency is read from the fitted curve at half-maximal effect; % is scaled to controls: 0 for no effect and ±100 for the full control effect; nearly all actives have a fitted effect of over 30% in size
Target sequence (P63096 whole entry, looked up): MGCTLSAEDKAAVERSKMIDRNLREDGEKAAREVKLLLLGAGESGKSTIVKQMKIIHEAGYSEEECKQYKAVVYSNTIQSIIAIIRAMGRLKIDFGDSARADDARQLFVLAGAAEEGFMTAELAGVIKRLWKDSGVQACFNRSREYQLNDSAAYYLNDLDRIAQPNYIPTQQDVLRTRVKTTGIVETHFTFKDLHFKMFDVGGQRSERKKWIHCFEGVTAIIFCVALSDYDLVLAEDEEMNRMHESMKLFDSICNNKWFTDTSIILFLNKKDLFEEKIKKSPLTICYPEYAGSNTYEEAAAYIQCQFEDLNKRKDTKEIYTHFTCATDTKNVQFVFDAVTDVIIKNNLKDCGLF
PNC assembly inh – perinucleolar compartment assembly inhibition | activity change (PNC), negative = inhibition, % at 10 µM | AID 2417 | PC3M PTB-GFP, PNC prevalence imaging, 16 h; hits give low values | 140,000 tested, 3.1% active;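 active = readout at or below -70, meaning at least 70% loss of cells showing the perinucleolar compartment, a nuclear body marking cancer cells; inconclusive = readout between -30 and a set limit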;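 also: plate controls were DMSO wells for no effect and camptothecin positive control wells for full effect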
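PC3M cells stably expressing PTB-GFP, 750–1000 cells/well, treated 16 h at 37 °C with compound (23 nl of library stock), in duplicate. After paraformaldehyde fixation and Hoechst stain, imaged at 20x; PNC prevalence scored by image analysis.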
Active calls of the source: *; ? = inconclusive; . = no result given; [ ] = remark or other dose. Unless noted, calls follow the shape of the dose curve; as a rule, active = well fitted inhibition curve with a large enough effect (not every such curve was filed as active); inconclusive = small, poorly fitted or top-dose-only effect, or another doubt; inactive = no such curve, though single readings can be large or run the other way.

SMILES	ALDH1A1 inh	HTT cytoprotect	HTT aggregate	HPGD block	RGS12 GoLoco inh	PNC assembly inh
O=[N+]([O-])c1cc(Cl)cc(C2=NCCN2)c1	-6.2%	-8.5%	4.5%	-11.5%	-8.9%	26.3
O=C(c1cnn(C(=O)c2ccc(O)cc2)c1)c1ccccc1O	?	.	-2.5%	.	50.2%	.
COc1ccccc1N1CCN(Cc2nc(-c3ccc(F)cc3)oc2C)CC1	0.398µM*	-36.5%	5.1%	.	-2.6%	.
O=C(NC(=S)Nc1cccc2ncccc12)c1ccccc1	14.1µM*	-19.6%[10 µM]	-10.0%	.	3.5%	.
O=C(COC(=O)c1ccc2c(c1Cl)C(=O)c1ccccc1C2=O)NC1CC1	?	31.3%[10 µM]	-6.5%	7.94µM*	12.4%	-26.2
Cc1ccc(C(=O)ONc2ccc(N=NC(=O)c3ccccc3O)cc2)cc1	?	-13.6%[10 µM]	8.2%	28.2µM*	7.4%	28.1
COC(=O)C1=C(C(=O)OC)[C@@H]2N(C)c3ccccc3[C@@]23C[C@@H](CO)N=C3N1	12.7%[13.5 µM]	17.7%[10 µM]	.	-4.8%	-0.5%[14.2 µM]	.
c1ccc(-c2ccccc2OCCCN2CCCC2)cc1	?	-50.0%[10 µM]	?	-6.3%	-14.9%	-107.0*
Cc1nc2c(C)cccc2cc1C(=O)N/N=C/c1ccc(C(=O)O)cc1	-8.9%	.	.	.	15.2%	.
CN(c1ccccc1C(=O)Nc1ccc2c(c1)OCO2)S(C)(=O)=O	-1.1%	-16.1%[10 µM]	-12.2%	-24.6%	5.5%	-100.0*
O=C(C1=C[C@H](C2CCCCC2)C[C@H](OCCCCO)O1)N1CCN(Cc2ccccc2)CC1	14.1µM*	20.8%[10 µM]	13.6%[9.22 µM]	.	-2.7%	.
Cc1ccccc1-c1n[nH]c(=S)n1/N=C/C=C/c1ccco1	.	14.8%[10 µM]	32.8%[9.22 µM]	.	4.6%	.
COc1cccc2cc(C(=O)CC3(O)C(=O)N(Cc4ccccc4)c4ccccc43)c(=O)oc12 (stereo not drawn)	0.0891µM*	-9.3%	23.6%	-1.3%	8.8%	8.8
CN(Cc1ccccc1)CC(O)COc1ccc(CNCCOc2cccnc2)cc1 (stereo not drawn)	7.2%	-22.8%	12.7%	.	10.0%	.
Cc1cc(C(=O)CCl)c(C)n1-c1cccc(S(=O)(=O)N2CCOCC2)c1	0.178µM*	-256.2%	?	.	6.2%	.
CC(C)=CCC/C(C)=C/CO/N=C1/C[C@@H](O)[C@@H](O)[C@@H]2[C@@H]3C(=O)N(C[C@@H]4CCCO4)C(=O)[C@H]3CC[C@H]12	-3.8%[13.5 µM]	?	.	.	.	.
COc1ccc(N(C)S(=O)(=O)c2cccc(C(=O)OC(C(=O)Nc3cc(C)cc(C)c3)c3ccccc3)c2)cc1 (stereo not drawn)	8.2%	.	15.0%	-3.3%	-0.8%	-102.3*
CCCCN1C(=O)C(O)(CC(=O)c2ccco2)c2cc(Br)ccc21 (stereo not drawn)	8.91µM*	32.0%[10 µM]	6.6%	2.1%	6.4%	-27.6
O=C(N/N=C/c1c[nH]c2ccccc12)c1cc(-c2ccc(-c3ccccc3)cc2)n[nH]1	4.1%	-64.8%	?	?	-1.8%	-13.3
COC(=O)C1=C(C(=O)OC)[C@@H]2N(C)c3ccc(OC)cc3[C@@]23C[C@@H](C(=O)OC)N(S(=O)(=O)c2ccc4c(c2)OCCN4C)C3=N1	11.6%[13.5 µM]	-10.0%[10 µM]	.	-11.8%	-4.0%[14.2 µM]	.
CC(C)[C@@H](CC(=O)N[C@@H]1CCNC[C@H]1C(=O)N[C@H](CC(=O)N[C@@H](CCC(=O)O)CC(=O)O)Cc1c[nH]c2ccccc12)NC(=O)C[C@H](CO)NC(=O)[C@@H]1CCCC[C@H]1N	?	1.1%[1.9 µM]	.	-15.7%	-2.4%	.
O=c1[nH]c2ccccc2c2nc3ccccn3c12	-4.0%	-95.1%[0.074 µM]	14.1%	-20.8%	3.9%	5.0
COc1ccc(NC(=O)C2CC2)cc1-n1cnnn1	-5.7%	-16.5%[10 µM]	-11.3%[9.22 µM]	14.1µM*	-2.2%	7.6
CN1CCC2(CC1)N=C(c1ccc(F)cc1)C(=S)N2C(=O)c1ccccc1	22.4µM*	-18.8%[10 µM]	17.0%	.	.	56.8
CCOC(=O)c1[nH]c2ccc(OC)cc2c1NC(=S)N1CCN(c2ccccc2)CC1	25.1µM*	-32.6%[10 µM]	-7.7%	-18.3%	-2.4%	-21.9
SMILES	ALDH1A1 inh	HTT cytoprotect	HTT aggregate	HPGD block	RGS12 GoLoco inh	PNC assembly inh
CCOC(=O)N/N=C1/C[C@@H](O)[C@@H](O)[C@@H]2[C@@H]3C(=O)N([C@@H](C)c4ccccc4)C(=O)[C@H]3CC[C@H]12	6.9%[13.5 µM]	-18.1%[10 µM]	.	.	.	.
Cc1cccc2sc(NC(=O)C3CCCO3)nc12 (stereo not drawn)	-13.0%	-7.5%	-25.3%	-17.5%	1.2%	-100.0*
O=C(CSc1nc2ccccc2c(=O)[nH]1)N1CCCCC1	?	-18.2%	0.6%	15.8µM*	8.8%	41.3
COC(=O)/C(=C1/Oc2ccc(C(C)(C)C)cc2S1)C(F)(F)F	13.0%	2.9%[10 µM]	-7.4%	-5.4%	2.8%	?
COc1cccc(Nc2ncc3nc(C)c(=O)n(-c4ccccc4)c3n2)c1	?	-8.8%	.	.	69.7%	.
CCOc1cc(/C=C/C(=O)Nc2ccc(C(=O)NCCN(CC)CC)cc2)ccc1OCC(C)C	-4.4%	-52.9%	?	.	10.6%	.
C=C1c2ccccc2O[C@H](C(=O)OCC)C1OC (mixture of isomers)	31.6µM*	-21.7%[96.6 µM]	.	-10.7%	-4.7%[88.7 µM]	.
O=C(/C=C/c1ccccc1Cl)N(Cc1ccccc1)C1CCS(=O)(=O)C1 (stereo not drawn)	11.2µM*	-4.5%[10 µM]	16.1%	-8.4%	-7.3%	-20.7
Cc1cccc(NCCC(=O)c2ccc(Br)cc2)c1	0.794µM*	2.2%	1.7%	-9.5%	4.4%	-21.2
COc1ccccc1N1CCN(CCCCN2C(=O)c3ccccc3C2=O)CC1	12.6µM*	-14.9%	.	-25.2%	-5.5%	.
CC(C)CC(=O)O/N=C1\C(=O)N(Cc2ccc(Cl)cc2)c2ccc([N+](=O)[O-])cc21	?	-24.6%	?	14.1µM*	0.1%	13.8
CCOC(=O)Cc1c(C)nc2c(-c3cccc(Br)c3)c[nH]n2c1=O	?	-26.3%	11.2µM*	?	5.3%	19.9
CC(C)CC(NC(=O)COc1ccccc1)C(=O)O (stereo not drawn)	-2.5%	?	-11.0%	-3.9%	5.7%	124.2
CCCCN(C)C(=O)C1CCC(=O)N(c2cc(OC)c(OC)c(OC)c2)C1c1ccc(OC)cc1 (stereo not drawn)	-0.3%	-5.6%[10 µM]	11.9%	-15.9%	0.9%	-100.0*
O=C(CSc1nc2ccccc2[nH]1)N1CCN(S(=O)(=O)c2ccc(Cl)cc2)CC1	-3.6%	-32.1%	-1.1%	-24.5%	4.6%	0.1
Cc1ccc2cc3c(N)c4c(C)ccc(C)c4nc3nc2c1	-2.8%	-42.8%	-2.7%	.	17.8µM*	.
Cc1cc(C)nc(Sc2ncnc(N)c2[N+](=O)[O-])n1	8.2%	3.8%[10 µM]	10µM*	.	5.2%	.
Nc1nc(CC(=O)O)cs1	-13.5%	1.2%	.	-5.6%	4.3%	.
CCOC(=O)C1CCN(C(=O)C(C)Sc2ccc(Cl)cc2)CC1 (stereo not drawn)	?	0.3%[1.9 µM]	-16.2%	-8.1%	6.4%	-11.6
C=CCNC(=O)c1cc(Cl)cc(Cl)c1	11.3%	-7.4%	-21.3%	.	-10.5%	.
